From PubChem BioAssay
Where “and” joins values, the source holds several entries; their conditions need not be identical. Equal entries are not always repeated. For part of these data: Entries with a potency or affinity are not part of this list. Calls of active or inactive are those of the source.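 The calls were made as follows, unless noted: active = thallium flux through the channel raised or lowered by more than 3 SD from vehicle-only wells, actives on both sides; inactive = the rest.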

What was measured:
[1] = Cy5 fluorescence interference with SSB-bound oligo, artefact control for HCV NS3 helicase inhibitor project, biochemical, NIH Clinical Collection, E. coli SSB (AID 743268; call rule not given here)
[2] = tested on: Hepatitis C virus NS3 helicase; assay: HCV NS3 helicase inhibitors, primary screen, biochemical, fluorescence polarization, NIH Clinical Collection (AID 743270; call rule not given here); conditions: NS3 helicase binding to Cy5-dT15 DNA, stronger effect = higher value, concentration not given here
[3] = molecular target: Single-stranded DNA-binding protein (Escherichia coli (strain K12)) (UniProt P0AGE0); assay: E. coli SSB displacement from DNA, counter-screen for HCV NS3 helicase inhibitor project, biochemical, fluorescence polarization, NIH Clinical Collection (AID 743271; in the data active = inhibition above about 28%); conditions: stronger effect = higher value, concentration not given here
[4] = fluorescence interference in NS3h assay format, artefact control for HCV NS3 helicase inhibitor project, biochemical, NIH Clinical Collection (AID 743272; call rule not given here;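 also: HCV NS3 helicase with a Cy5 labelled single stranded DNA probe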); conditions: fluorescence interference counterscreen, stronger effect = lower value
[5] = viability rescue of complex I mutant cybrids, primary screen, cell-based, galactose medium, ATP luminescence (AID 1645843;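 active = z-score of at least 1.8 in each of two replicates, scored against plate mean and spread of sample wells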;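 also: positive z means more ATP and so rescue of galactose-driven cybrid death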); conditions: complex I mutant cybrid cells, 72 h, stronger effect = higher value
F380Y/beta4 = assay: modulators of BK channel variants, profiling panel, selectivity assay, cell-based, U2OS BacMam, thallium flux, beta subunits (AID 1259406); conditions: at 30 µM;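 also: initial slope of Thallos dye fluorescence rise after thallium is added; log ratio against the mean of 0.3% DMSO vehicle wells on the same plate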
[6] = molecular target: Calcium-activated potassium channel subunit alpha-1 (Homo sapiens) + Leucine-rich repeat-containing protein 26 (Homo sapiens) (UniProt Q12791+Q2I0M4); assay: as above; conditions: F380Y/Slo1WT/gamma1, at 30 µM
Chain of Calcium-activated potassium channel subunit alpha-1 (Homo sapiens) + Leucine-rich repeat-containing protein 26 (Homo sapiens) (Q2I0M4 whole entry, looked up, one chain of several): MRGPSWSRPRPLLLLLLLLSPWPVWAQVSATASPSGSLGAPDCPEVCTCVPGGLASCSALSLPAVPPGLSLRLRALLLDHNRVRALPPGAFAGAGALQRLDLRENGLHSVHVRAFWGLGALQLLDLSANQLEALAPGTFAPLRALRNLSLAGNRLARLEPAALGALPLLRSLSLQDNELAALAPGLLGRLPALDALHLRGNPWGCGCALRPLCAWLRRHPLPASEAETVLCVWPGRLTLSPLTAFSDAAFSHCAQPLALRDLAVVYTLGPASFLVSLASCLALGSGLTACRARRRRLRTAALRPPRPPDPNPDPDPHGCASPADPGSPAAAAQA

R275C = assay: as above; conditions: at 30 µM
R275C/beta1 = assay: as above; conditions: at 30 µM
R275C/beta2Delta = assay: as above; conditions: at 30 µM
R275C/beta4 = assay: as above; conditions: at 30 µM
R275C/Slo1WT/beta2 = assay: as above; conditions: at 30 µM
[7] = polyglutamine-triggered caspase-3 activation inhibitors, cell-based (AID 1583); conditions: polyglutamine-induced caspase-3 activation, cell assay; stronger effect = higher value;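 tested at 10 µM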
[8] = suppressors of polyQ aggregation in yeast, 75Q-TubU reporter (AID 1593); conditions: Yeast 75Q polyglutamine aggregation reporter
[9] = rescue of polyQ-huntingtin neuronal dysfunction in worms, whole organism, C. elegans mechanosensory neurons, N-terminal huntingtin (AID 1599); conditions: touch response, stronger effect = higher value
[10] = inhibitors of mitochondrial cytochrome c release, biochemical, purified mitochondria (AID 1603); conditions: stronger effect = lower value;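 also: mouse liver mitochondria challenged with calcium chloride; signal normalized to the plate average as 100%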
[11] = inhibitors of polyQ protein aggregation (AID 1604); conditions: polyglutamine-induced protein aggregation inhibition assay; stronger effect = higher value; tested at 2.5 µM
[12] = enhancers of glutamate uptake in motor neurons, MN-1 cell line (AID 1612); conditions: MN-1 motor neuron cells, stronger effect = higher value;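 also: tested at 1 µM final; 0% = mean of DMSO vehicle wells on each plate; positive means more glutamate uptake than control and negative means less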
[13] = suppressors of polyglutamine aggregation in yeast, 75Q-TubH (AID 1616); conditions: S. cerevisiae 75Q-TubH polyglutamine aggregation suppression; stronger effect = higher value
[14] = LFS_MB_P medulloblastoma growth inhibition, cell-based, chromothripsis tumors, cisplatin or BGB combos (AID 1671449; in the data active = inhibition above about 80%;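 also: cells exposed for 96 hours; 0% = vehicle DMSO and 100% = killing by high DMSO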); conditions: LFS_MB_P medulloblastoma cells

For `CN(CCOc1ccc(CC2SC(=O)NC2=O)cc1)c1ccccn1` (centres undefined), the fluorescence ratio [1] was 1.05 (inactive) and 0.99 (inactive), the inhibition [2] was -1.19% (inactive) and the inhibition [3] was 4.52% (inactive) and -0.87% (inactive). For the same molecule, the fluorescence ratio [4] was 1.01 (inactive) and 0.96 (inactive), the z-score [5] was 0.19 (inactive) and 0.27 (inactive) and the log fold change Tl+ flux (F380Y/beta4) was -0.0318 (inactive) and 0.0667 (inactive). The log fold change Tl+ flux [6] was -0.00356 (inactive) and 0.0332 (inactive), the log fold change Tl+ flux (R275C) was 0.0457 (inactive) and 0.0237 (inactive) and the log fold change Tl+ flux (R275C/beta1) was 0.113 (active) and 0.178 (active). The log fold change Tl+ flux (R275C/beta2Delta) was 0.0398 (inactive) and 0.0538 (inactive), the log fold change Tl+ flux (R275C/beta4) was 0.0706 (inactive) and 0.0705 (inactive) and the log fold change Tl+ flux (R275C/Slo1WT/beta2) was -0.0105 (inactive) and 0.0261 (inactive).
With `CCc1cccc2c3c([nH]c12)C(CC)(CC(=O)O)OCC3` (centres undefined) the inhibition [7] was 10.4%, the score [8] was 1.08 and the rescue above control [9] was -7.42. The cytochrome c release ratio [10] was 0.88, the inhibition of aggregation [11] was 57.6% and the glutamate uptake change [12] was -3.42%. For the same molecule, the aggregation suppression score [13] was 0.918, the fluorescence ratio [1] was 1.05 (inactive) and the inhibition [2] was 4.09% (inactive). For the same molecule, the inhibition [3] was -2% (inactive), the fluorescence ratio [4] was 1.02 (inactive) and the z-score [5] was 0.63 (inactive) and -0.035 (inactive). For the same molecule, the log fold change Tl+ flux (F380Y/beta4) was -0.00239 (inactive), the log fold change Tl+ flux [6] was 0.00932 (inactive) and the log fold change Tl+ flux (R275C) was 0.0181 (inactive). The log fold change Tl+ flux (R275C/beta1) was 0.127 (active), the log fold change Tl+ flux (R275C/beta2Delta) was 0.0673 (inactive) and the log fold change Tl+ flux (R275C/beta4) was 0.0823 (inactive). The log fold change Tl+ flux (R275C/Slo1WT/beta2) was 0.0472 (inactive).
In the case of `N[C@@H](C(=O)N[C@@H]1C(=O)N2C(C(=O)O)=C(Cl)CS[C@H]12)c1ccccc1`, the fluorescence ratio [1] is reported as 0.95 (inactive), the inhibition [2] is reported as -4.59% (inactive) and the inhibition [3] is reported as 1.97% (inactive). For the same molecule, the fluorescence ratio [4] was 0.91 (inactive), the log fold change Tl+ flux (F380Y/beta4) was -0.0331 (inactive) and the log fold change Tl+ flux [6] was -0.07 (inactive). For the same molecule, the log fold change Tl+ flux (R275C) was 0.0278 (inactive), the log fold change Tl+ flux (R275C/beta1) was 0.0103 (inactive) and the log fold change Tl+ flux (R275C/beta2Delta) was 0.0124 (inactive). The log fold change Tl+ flux (R275C/beta4) was -0.0176 (inactive) and the log fold change Tl+ flux (R275C/Slo1WT/beta2) was -0.0279 (inactive).
For `COc1cc2nc(N(C)CCCNC(=O)C3CCCO3)nc(N)c2cc1OC` (centres undefined), the fluorescence ratio [1] was 1.04 (inactive), the inhibition [2] was -1.98% (inactive) and the inhibition [3] was -3.95% (inactive). For the same molecule, the fluorescence ratio [4] was 1.02 (inactive), the z-score [5] was -0.01 (inactive) and 0.43 (inactive) and the log fold change Tl+ flux (F380Y/beta4) was 0.00267 (inactive). For the same molecule, the log fold change Tl+ flux [6] was -0.0369 (inactive), the log fold change Tl+ flux (R275C) was -0.0434 (inactive) and the log fold change Tl+ flux (R275C/beta1) was 0.0106 (inactive). The log fold change Tl+ flux (R275C/beta2Delta) was -0.00473 (inactive), the log fold change Tl+ flux (R275C/beta4) was -0.0149 (inactive) and the log fold change Tl+ flux (R275C/Slo1WT/beta2) was 0.00335 (inactive).
With `O=C1C(CCS(=O)c2ccccc2)C(=O)N(c2ccccc2)N1c1ccccc1` (centres undefined) the inhibition [7] was 18.6%, the score [8] was 0.1 and the rescue above control [9] was -11.1. The cytochrome c release ratio [10] was 0.57, the inhibition of aggregation [11] was 71.9% and the glutamate uptake change [12] was -6.33%. The aggregation suppression score [13] was 0.341, the z-score [5] was -0.05 (inactive) and the log fold change Tl+ flux (F380Y/beta4) was 0.0952 (inactive). For the same molecule, the log fold change Tl+ flux [6] was 0.000816 (inactive), the log fold change Tl+ flux (R275C) was -0.0788 (inactive) and the log fold change Tl+ flux (R275C/beta1) was 0.0129 (inactive). For the same molecule, the log fold change Tl+ flux (R275C/beta2Delta) was -0.0044 (inactive), the log fold change Tl+ flux (R275C/beta4) was -0.0311 (inactive) and the log fold change Tl+ flux (R275C/Slo1WT/beta2) was 0.0214 (inactive).
For `Cc1cn([C@H]2C[C@H](N=[N+]=[N-])[C@@H](CO)O2)c(=O)[nH]c1=O`, the inhibition [7] was -8.49%, the score [8] was 1.46 and the rescue above control [9] was 1.62. It also gave a cytochrome c release ratio [10] of 1.1, an inhibition of aggregation [11] of 48.1% and a glutamate uptake change [12] of -23.5%. The aggregation suppression score [13] was 1.12, the fluorescence ratio [1] was 1.05 (inactive) and the inhibition [2] was -3.18% (inactive). For the same molecule, the inhibition [3] was -2.76% (inactive), the fluorescence ratio [4] was 1.04 (inactive) and the z-score [5] was 0.4 (inactive) and 0.685 (inactive). For the same molecule, the log fold change Tl+ flux (F380Y/beta4) was 0.0148 (inactive), the log fold change Tl+ flux [6] was 0.0181 (inactive) and the log fold change Tl+ flux (R275C) was -0.0157 (inactive). The log fold change Tl+ flux (R275C/beta1) was -0.0324 (inactive), the log fold change Tl+ flux (R275C/beta2Delta) was 0.0219 (inactive) and the log fold change Tl+ flux (R275C/beta4) was 0.00485 (inactive). The log fold change Tl+ flux (R275C/Slo1WT/beta2) was 0.022 (inactive).
Molecule `COC(=O)Nc1nc2ccc(C(=O)c3ccccc3)cc2[nH]1` has an inhibition [7] of -5.42%, a score [8] of 0.63 and a rescue above control [9] of -9.11. For the same molecule, the cytochrome c release ratio [10] was 0.9, the inhibition of aggregation [11] was 83.3% and the glutamate uptake change [12] was -29.4%. For the same molecule, the aggregation suppression score [13] was 0.598, the fluorescence ratio [1] was 1.04 (inactive) and the inhibition [2] was -15.9% (inactive). The inhibition [3] was -8.87% (inactive), the fluorescence ratio [4] was 0.98 (inactive) and the z-score [5] was 0.145 (inactive) and 0.665 (inactive) and -1.08 (inactive). For the same molecule, the log fold change Tl+ flux (F380Y/beta4) was -0.0277 (inactive), the log fold change Tl+ flux [6] was 0.00509 (inactive) and the log fold change Tl+ flux (R275C) was -0.00107 (inactive). For the same molecule, the log fold change Tl+ flux (R275C/beta1) was 0.00663 (inactive), the log fold change Tl+ flux (R275C/beta2Delta) was -0.00163 (inactive) and the log fold change Tl+ flux (R275C/beta4) was -0.0663 (inactive). The log fold change Tl+ flux (R275C/Slo1WT/beta2) was 0.008 (inactive).
With `CCCCCCNC(=O)n1cc(F)c(=O)[nH]c1=O` the fluorescence ratio [1] was 1.03 (inactive), the inhibition [2] was 0.4% (inactive) and the inhibition [3] was 1.44% (inactive). The fluorescence ratio [4] was 0.97 (inactive), the z-score [5] was 1.85 (inactive) and the inhibition ([14]; at 0.5 µM, stronger effect = higher value) was -27.2% (inactive) and -12.2% (inactive). For the same molecule, the inhibition ([14]; measured here: combination with BGB IC20, at 0.005 µM) was -12% and -29.3%, the inhibition ([14]; measured here: combination with BGB IC40, at 0.005 µM) was -26.4% and -7.28% and the inhibition ([14]; measured here: combination with BGB IC40, at 0.05 µM) was -34.3% and -13.5%. For the same molecule, the inhibition ([14]; measured here: combination with cisplatin, at 0.5 µM, stronger effect = higher value) was -48.8% and -55.1%, the inhibition ([14]; measured here: combination with cisplatin, at 5 µM, stronger effect = higher value) was -34.6% and -25% and the log fold change Tl+ flux (F380Y/beta4) was -0.0261 (inactive). For the same molecule, the log fold change Tl+ flux [6] was -0.0355 (inactive), the log fold change Tl+ flux (R275C) was -0.0237 (inactive) and the log fold change Tl+ flux (R275C/beta1) was 0.00244 (inactive). For the same molecule, the log fold change Tl+ flux (R275C/beta2Delta) was -0.0282 (inactive), the log fold change Tl+ flux (R275C/beta4) was -0.000915 (inactive) and the log fold change Tl+ flux (R275C/Slo1WT/beta2) was -0.00804 (inactive).
`NS(=O)(=O)c1cc2c(cc1Cl)NC=NS2(=O)=O` showed an inhibition [7] of -50.5%, a score [8] of 1.24 and a rescue above control [9] of 7.98. It also gave a cytochrome c release ratio [10] of 0.96, an inhibition of aggregation [11] of 80.6% and a glutamate uptake change [12] of 4.54%. For the same molecule, the aggregation suppression score [13] was 1.42, the fluorescence ratio [1] was 0.95 (inactive) and the inhibition [2] was -5% (inactive). The inhibition [3] was -1.24% (inactive), the fluorescence ratio [4] was 0.94 (inactive) and the z-score [5] was 0.185 (inactive) and 0.555 (inactive). The log fold change Tl+ flux (F380Y/beta4) was -2.4e-05 (inactive), the log fold change Tl+ flux [6] was 0.00339 (inactive) and the log fold change Tl+ flux (R275C) was 0.0234 (inactive). The log fold change Tl+ flux (R275C/beta1) was 0.0235 (inactive), the log fold change Tl+ flux (R275C/beta2Delta) was 0.0235 (inactive) and the log fold change Tl+ flux (R275C/beta4) was 0.0288 (inactive). The log fold change Tl+ flux (R275C/Slo1WT/beta2) was 0.0443 (inactive).
